Experimental findings from PubChem BioAssay AID504848 (National Center for Advancing Translational Sciences (NCATS), 2011) are described below.

Among all 2,300 compounds or so, about 1,400 (61%) were called active. Roughly 29% stayed inconclusive and do not appear here. The call rests on the fitted dose curve; in most records, active means well fitted inhibition curve with a large enough effect; inconclusive means small, poorly fitted or top-dose-only effect, or effect the other way; inactive means no such curve, though single readings can be large or run the other way. The set was probably picked from earlier hits. This is one part of the list.
On the % scale 0 is the no-effect control and ±100 the full control effect; potency means the concentration at half of the fitted maximal effect.

A short description of the assay: Confirmation screen for delayed death inhibitors of the malarial parasite plastid, 96 hour incubation. Further: nearly all actives have a fitted effect of over 60% in size. Particulars: P. falciparum luciferase growth in erythrocytes; series mostly up to 28.7 µM; activity change, negative = inhibition: at the top concentration. From the text: The goal of this screen is to discover new antimalarial compounds that act by inhibiting the development of the apicoplast in the malarial parasite Plasmodium falciparum. The biochemical processes that make this organelle essential for erythrocytic stage parasites are not well understood. However, antibiotics, such as azithromycin and tetracycline, which target the apicoplast translational machinery, have a potent antimalarial effect. […] We have developed a cell-based assay that measures parasite growth based on the expression of an integrated copy of a firefly luciferase reporter. To detect small molecules that cause this "delayed death phenotype, erythrocytes infected with the luciferase-expressing parasites were incubated with compounds for either one or two generations, corresponding to 48 and 96 hours, respectively. Compounds that inhibit parasite growth in the second generation, but not the first, should be enriched in antimalarials that target the apicoplast. Growth inhibition is detected by a decrease in luciferase activity. MLPCN Grant: R21 NS059500 Assay Provider: David Fidock and Eric Ekland, Columbia University Keywords: NIH Roadmap, MLPCN, MLI, MLSMR, qHTS, NCGC, qHTS, malaria, luciferase, viability
Four microliters of culture medium (RPMI 1640 with 0.5% w/v Albumax (GIBCO), 24 mM sodium bicarbonate and 10 ug/mL gentamycin) were dispensed by a Multi-drop Combi into white solid 1536-well plates (Grenier) and 23 nL compound was added by a pin tool. Four microliters of infected erythrocytes (2% hematocrit, 0.1% parasitemia final concentration) in culture medium were dispensed and the plates incubated for 96 hours at 37 C in 5% CO2. Two microliters of luciferase detection reagent was added and luminescence was detected by a ViewLux (PerkinElmer) reader
`CC[C@@H](C(=O)[C@@H](C)[C@@H](O)[C@H](C)CCc1ccc(C)c(O)c1C(=O)O)[C@H]1O[C@](CC)([C@H]2CC[C@](O)(CC)[C@H](C)O2)C[C@@H]1C`: the Potency was 0.631 µM (active). Regarding `O=c1[nH]c(C2CCN(S(=O)(=O)c3cccc([N+](=O)[O-])c3)CC2)nc2c1nnn2Cc1ccccc1`, the Potency is 8.91 µM (active).

On to `CN1c2ccccc2C(C)(C)C12CC(c1ccc(S(=O)(=O)N3CCCCC3)cc1)=NO2` (centres undefined), for which the Potency is 5.01 µM (active). Regarding `CC1(C)COC(/C=C/c2cccc([N+](=O)[O-])c2)=N1`, the Potency was 8.91 µM (active). Regarding `COc1ccc(NC(=O)NC2CCCc3ccccc32)c(OC)c1` (centres undefined), the Potency is 6.31 µM (active). Regarding `CC(=O)N1c2ccc(S(=O)(=O)NCCC(=O)NC3CCCC(C)C3C)cc2CC1C` (centres undefined), the Potency was 14.1 µM (active). `Nc1c(N(Cc2ccco2)C(=O)c2ccc(Br)cc2)c(=O)[nH]c(=O)n1Cc1ccccc1`: the “activity change, negative = inhibition” value is -7.43% (inactive). For `COc1cc(/C=C/C(=O)Nc2cccnc2)cc(OC)c1OC`, the Potency was 11.2 µM (active).

Regarding `CC(C)C[C@@H](NC(=O)[C@H](Cc1ccccc1)NC(=O)c1cnccn1)B(O)O`, the Potency was 0.178 µM (active). For `COc1ccc2nc3oc(C(=O)NCc4cccs4)cc3cc2c1`, the Potency was 2.24 µM (active).

For the compound `CSc1ccccc1OCc1cc(C(=O)N(C)CCc2c(C)n[nH]c2C)no1`, the Potency was 10 µM (active). Regarding `O=C(Nc1ccc(Cl)cc1)c1ccc(CN2CCc3ccccc3C2)cc1`, the Potency was 14.1 µM (active). As for `CC(C)(C)NC(=O)[C@H]1CN(Cc2cccnc2)CCN1C[C@@H](O)C[C@@H](Cc1ccccc1)C(=O)N[C@H]1c2ccccc2C[C@H]1O`, the Potency was 3.98 µM (active). Take `COc1cc2c(cc1OC)CN(CC(=O)Nc1ccc(S(=O)(=O)N3CCCC3)cc1)CC2`: the Potency is 15.8 µM (active). In the case of `S=c1nc2c(n[nH]1)c1ccccc1n2CCc1ccccc1`, the Potency is 12.6 µM (active).

As to `CCOC(=O)C1CCCN(C(=O)c2cc3cc4ccc(OC)cc4nc3o2)C1` (centres undefined), the Potency was 7.94 µM (active).

With `COc1ccccc1N1CCN(C(=O)c2ccc3[nH]c4c(c3c2)CCCC4)CC1`, the Potency was 11.2 µM (active). For `COc1ccc(NC(=O)c2cccc(NC(=O)c3ccccc3)c2)c(OC)c1`, the Potency was 8.91 µM (active).

Turning to `CCN(CC)c1ccc(/C=C/c2cccc[n+]2C)c(OC)c1`, the Potency was 0.141 µM (active). For `O=C(c1cccc(S(=O)(=O)N2CCc3ccccc32)c1)N1CCN(c2ccccc2)CC1`, the Potency was 11.2 µM (active).

With `CN(CCCNC(=O)c1ccc(CS(=O)c2ccc(Br)cc2)o1)Cc1ccccc1` (centres undefined), the Potency is 1.78 µM (active). For `O=C(COc1ccc(Cl)cc1)NCc1nnc2c3ccccc3c(-c3ccccc3)nn12`, the Potency is 12.6 µM (active). Take `O=C(CSc1nc(-c2ccco2)cc(C(F)(F)F)n1)Nc1ccccc1C(F)(F)F`: the Potency was 12.6 µM (active). Regarding `CCOC(=O)c1c[nH]c2cc(OCC(C)C)c(OCC(C)C)cc2c1=O`, the Potency is 0.178 µM (active). Consider `COCCn1c(SCc2csc(-c3ccccc3)n2)nc2ccccc21`, for which the Potency is 12.6 µM (active).

Consider `CCCN1CCC(NC(=O)CC2C(=O)NCCN2Cc2cccc(OC)c2)CC1` (centres undefined), for which the “activity change, negative = inhibition” value is -2.53% (inactive). With `Cc1cccc(C)c1N1CCN(C(=O)c2ccc3c(c2)OCO3)CC1`, the Potency was 12.6 µM (active).

As to `O=c1[nH]c(=O)n(Cc2ccco2)c2c1C(C(F)(F)F)(C(F)(F)F)N=C(CCc1ccccc1)N2`, the Potency is 6.31 µM (active). In the case of `COc1cc(CN2CCN(CC#Cc3ccccc3)CC2CCO)cc(OC)c1` (centres undefined), the Potency was 14.1 µM (active).

As for `COC(=O)[C@@]12CCCN1[C@H](c1ccc(-c3cccc(Cl)c3)c(OC)c1)[C@H]1C(=O)N(C)C(=O)[C@H]12`, the Potency is 1.12 µM (active). With `Cc1ccccc1-c1cc(C(=O)n2cccn2)c2cc(Cl)ccc2n1`, the “activity change, negative = inhibition” value was -12.5% (inactive). As to `CC[C@@H](C)C(NC(=O)OC(C)(C)C)c1cn([C@@H](Cc2ccc(O)cc2)C(=O)N2CCN(C(=O)OC(C)(C)C)CC2)nn1` (some centres undefined), the Potency was 8.91 µM (active).

Take `CCOCCCNC(=S)N1CCN(c2nc(-c3ccccc3)cs2)CC1`: the Potency is 12.6 µM (active). With `CCOC(=O)N1C/C(=C\c2ccccc2)C(=O)/C(=C/c2ccccc2)C1`, the Potency is 4.47 µM (active). As to `COc1ccc(-c2cc(-c3ccccc3)nc(SCC(=O)Nc3nccs3)c2C#N)cc1`, the Potency is 2 µM (active). As for `CCOC(=O)c1cnc2ccccc2c1NCCc1ccc(OC)c(OC)c1`, the Potency is 5.01 µM (active).

For the compound `COC(=O)C1=C(C)Nc2ncnn2C1c1ccccn1` (centres undefined), the “activity change, negative = inhibition” value is -14% (inactive).

With `COCCn1c(C)cc(C(=O)CSc2cc(C)c3ccc(OC)cc3n2)c1C`, the Potency is 17.8 µM (active). On to `N#Cc1cc(S(=O)(=O)c2ccccc2)c(N)[nH]c1=O`, for which the “activity change, negative = inhibition” value was -5.71% (inactive).

Turning to `CCN1CCCC1CNC(=O)c1ccc2c(c1)N(Cc1ccccc1F)C(=O)c1ccccc1S2(=O)=O` (centres undefined), the Potency was 2 µM (active).

In the case of `COc1cc(Cn2nnc3ccccc32)ccc1O`, the Potency is 11.2 µM (active).

Turning to `CCCc1cc(C(=O)N2CCCC(N3CCN(c4ccccc4F)CC3)C2)n(C)n1` (centres undefined), the Potency is 10 µM (active). As for `Cn1c(CCN2CCCC2)nc2cc(NS(=O)(=O)c3ccc(Cl)cc3)ccc21`, the Potency was 6.31 µM (active). Consider `CC1CCC(NC(=O)CN(C)S(=O)(=O)c2ccc3c(c2)c(=O)n(C)c(=O)n3C)CC1` (centres undefined), for which the Potency was 3.98 µM (active). Still for that read-out and setting: as for `COc1ccccc1OCC(=O)NNc1c2ccccc2nc2ccccc12`, the figure is 5.01 µM (active); as for `COC(=O)CCC(=O)OC1(C)C(=O)C=C2C=C(C3CC3)N(CCCOC(C)C)C=C2C1=O` (centres undefined), 1.12 µM (active). Turning to `CCCc1c(NC(=O)Nc2ccc(F)cc2)cnn1-c1ccc(Cl)cc1`, the Potency was 10 µM (active). As to `COc1ccccc1NC(=O)Cc1nnc(SCC(=O)NC2CCCCC2)n1C`, the “activity change, negative = inhibition” value is -14.6% (inactive). With `O=C(CN1C2=NCCCN2c2ccccc21)c1ccc2c(c1)OCO2`, the Potency is 7.08 µM (active).

Consider `CCOC(=O)c1c(C)[nH]c(C(=O)Nc2cc(OCC)c(N3CCOCC3)cc2OCC)c1C`, for which the Potency is 2.51 µM (active). On the same count and under the same terms, for `Cc1nn2c(Nc3ccccc3)c3c(nc2c1-c1ccccc1)CCC3` the value was 14.1 µM (active). `NC1=NC[C@H](Cc2ccc(O)cc2)N1CCc1cccc(F)c1`: the Potency was 3.16 µM (active).

Consider `O=S1(=O)C=C(Sc2nc3cc(Cl)ccc3o2)c2ccccc21`, for which the Potency is 4.47 µM (active). Same read-out and setting: as for `COc1ccccc1CNC(=O)CN1C(=O)NC(c2ccccc2)(c2ccc(C)c(C)c2)C1=O` (centres undefined), the figure is 12.6 µM (active); as for `CCc1cc(SC#N)ccc1N`, 8.91 µM (active). `CCc1noc(C)c1C(=O)N1CCC(CCC(=O)Nc2cccc(C)c2)CC1`: the Potency is 6.31 µM (active). Same read-out and setting: for `Nc1nnnn1/N=C/C(Br)=C/c1ccccc1` the value was 12.6 µM (active). Take `Nc1cccc2c1C(=O)N(C(=O)/C=C/c1ccc(F)cc1)C2=O`: the “activity change, negative = inhibition” value is 9.14% (inactive). On to `COc1ccc(-c2c(-c3cc(OC)cc(OC)c3)n(C)c3ccc(-c4ccc5[nH]ccc5c4)cc23)cc1`, for which the Potency was 6.31 µM (active).
